# Compounds with a hit are over-represented: about 0.52% of the library has one in this group of screens.
# Sa growth inh – inhibitors of Staphylococcus aureus growth at 42 °C; 170,000 tested, 0.53% active; relative growth, % (concentration not given with the values); S. aureus RN4220 growth, OD600, 20 h; hits give low values; AID 720641;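 active = relative growth at most 50% at the other temperature and 20+ points below 30 °C, or under 10% at both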
# S aureus helic – blocks Staphylococcus aureus DNA helicase. AID 485395. inhibition, % (concentration not given with the values). 120,000 tested, 0.05% active. purified S. aureus helicase, fluorescence unwinding assay; in the data active = inhibition above about 25%, passing the limit was not always enough;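 note: 0% = mean of negative control wells and 100% = mean of positive control wells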
# Starred values were filed as active, the others as inactive; · = no result given.
SMILES,Sa growth inh,S aureus helic
CCCN1CCN(CCCNC(=O)c2cc3c(-c4ccc(OC)c(OC)c4)nn(C)c3s2)CC1,131,50*
Cc1ccc2nc(-c3cc4ccccc4o3)cc(C(=O)O)c2c1,99,28
CO/N=C(\C(=O)N[C@@H]1C(=O)N2C(C(=O)O)=C(COC(C)=O)CS[C@H]12)c1csc(N)n1,-0.8*,·
CCOC(=O)c1c(N)sc(C(=O)NC)c1COC(=O)/C=C/c1cccs1,81,3
COC(=O)c1cn(NC(=O)CSc2ccncc2)c(=O)c2ccccc12,106,6
CCCCn1cnc2cc(NCc3ccccc3Cl)ccc21,1.0*,·
COc1cc2nc(Nc3ccc(C)c(C)c3)nc(N)c2cc1OC,95,·
CCc1nnc(NC(=O)c2ccc(S(=O)(=O)N(C)c3ccccc3)cc2)o1,15,10
Cc1cccc(-n2[nH]c(=S)sc2=S)c1,88,14
CO/N=C(\C(=O)O)c1csc(N)n1,92,17
CCOC(=O)c1c(-c2cccs2)csc1NC(=O)c1ccccc1,114,6
CCCN(C(=O)Cc1c(C(=O)O)[nH]c2ccc(Cl)cc12)c1ccc(OCC)cc1,29*,·
O=C(O)C1=C(CSc2nnnn2CS(=O)(=O)O)CS[C@@H]2C(NC(=O)[C@H](O)c3ccccc3)C(=O)N12 (stereo partly drawn),-0.7*,·
FC(F)(F)c1cc(NC(=S)NC2CCCCC2)cc(C(F)(F)F)c1,7.4*,·
c1ccc(-c2ccc3c(c2)c2c4n3CCNC4CCC2)cc1 (stereo not drawn),0.3*,14
CN1CCN(c2ccccc2C=Nc2ccc(C(C)(C)C)cc2)CC1,96,·
CCOC(=O)c1oc2ccccc2c1CN1C(=O)c2ccccc2C1=O,92,-20
CN1CC(c2ccccc2)Oc2ccccc2C1=O (stereo not drawn),116,·
Cc1nn2c(-c3ccccc3)cc(-c3ccccc3)nc2c1-c1ccc(Cl)cc1,110,·
O=C1c2ccccc2C(=O)c2c1oc1c3c(ccc21)OCN(CCC1=CCCCC1)C3,7.0*,6
CC1Cc2ccccc2N1C(=O)Nc1ccc(Cl)c(Cl)c1 (stereo not drawn),107,-1
CCCCC(=O)Nc1noc2ccccc12,112,3
O=C(OC[C@@H]1CCCN2CCCCC12)c1ccccc1 (stereo partly drawn),93,9
COc1cccc(NC(=O)c2ccnc(N3CCC(C(=O)NC4CCCC4)CC3)c2)c1,100,12
COC(=O)c1sccc1OC(=O)c1ccc(C(C)(C)C)cc1,106,·
SMILES,Sa growth inh,S aureus helic
Cc1c(C(=O)Oc2cccc3cccnc23)oc2ccccc12,97,3
CCCCN1C(C(=O)c2ccccc2)=C(OC(C)=O)c2ccccc2S1(=O)=O,-0.5*,·
CCOC(=O)/C(C#N)=N/Nc1ccc(SC(F)F)cc1,34,10
COc1ccc(C2=CSC3=C(C(=O)c4cccc(S(=O)(=O)N5CCOCC5)c4)CCN23)cc1,82,-12
CCC(=O)Nc1nnc(-c2ccco2)o1,90,3
COCCNC(=O)C1=CC(c2ccc(C)cc2)=NS(=O)(=O)N1C,104,-15
CN(C)c1ccc(/C=C2\CCCC3C2=NN(C(=S)NC(=O)c2ccco2)C3c2ccc(N(C)C)cc2)cc1 (stereo not drawn),115,-42
O=C(O)CCC(=O)OC[C@@H](NC(=O)C(Cl)Cl)[C@H](O)c1ccc([N+](=O)[O-])cc1,83,·
CCCc1ccc(C(=O)CC#N)cc1,102,-5
CN1/C(=C/c2cccc[n+]2C)C=Cc2ccccc21,69,54*
CCOC(=O)Nc1ccc2c(COC(=O)c3cc(-c4ccco4)nc4ccccc34)cc(=O)oc2c1,71,21
Cc1oc2c(c1C(=O)Nc1ccc(I)cc1)CCCC2,129,5
N#Cc1c(Cl)nc(Cl)c(Cl)c1Cl,66,-3
Cc1cccc(CS(=O)(=O)c2ncc(Cl)c(C(=O)Nc3nnc(C(C)C)s3)n2)c1,5.0*,·
Oc1c(C(c2ccc(C(F)(F)F)cc2)N2CCCC2)ccc2cccnc12 (stereo not drawn),1.1*,-13
Cc1[nH]nc(-c2ccc(O)cc2O)c1Oc1ccc(C(C)C)cc1,29*,-15
COc1cc(C(=O)OCc2nnc(-c3ccc(Cl)cc3)o2)cc(CN2C(=O)c3ccccc3C2=O)c1OC,100,-11
O=C1CCCN1c1ccc(S(=O)(=O)Nc2c(NC3CCCCC3)c3ccccc3oc2=O)cc1,112,-3
CCCCCNC(=O)CCCCCn1c(=O)[nH]c2ccsc2c1=O,95,·
COCC1=C(C(=O)OC(C)OC(=O)OC(C)C)N2C(=O)[C@@H](NC(=O)C(=NOC)c3csc(N)n3)[C@H]2SC1 (stereo partly drawn),16,·
CC1CN(c2nnc(-c3cccs3)c3ccccc23)CC(C)O1 (stereo not drawn),98,-19
O=C1c2ccccc2C(=O)c2c1oc1c3c(ccc21)OCN(CCCn1ccnc1)C3,5.8*,24
Cc1ccc(OCc2nc(C#N)c(NCCN(C)C)o2)cc1,91,7
CCN(Cc1ccccc1)C(=O)Cc1ccccc1,103,·
COc1ccc(Nc2cc(C)nc3ccc(OC)cc23)cc1,88,63*
O=C(CCCc1c[nH]c2ccccc12)Nc1nnc(-c2ccc(Cl)cc2)o1,88,-5
Fc1ccc(-c2csc(-c3cccs3)n2)cc1,45*,·

# Assay outcomes from PubChem BioAssay.
